Assay results published in PubChem BioAssay (NCI).
The panel holds about 83,000 compounds, 20% with a hit somewhere; the sample as a whole holds those more often.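 Percent growth is the endpoint: 0 to 100 indicates growth inhibition (40 means 60% inhibition), 0 means no net growth, and negative values indicate cell death.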 Values without a mark were called inactive. Activity calls are given as the source filed them. Rule for the calls: active = growth percent below 10; inactive = the rest.

Tested on: HL-60(TB) leukemia
Experiment: NCI-60 one-dose screen, 48 h (100 = growth as untreated, 0 = no growth, -100 = all killed)
Conditions: 10 µM unless noted

SMILES | growth
COc1ccc(-c2cc(-c3ccc(N(C)C)cc3)n3c(n2)nc2ccccc23)cc1 | 18.4%
O=C1c2ccccc2C23C(=C(c4cncnc4)c4ccccc42)CCCN13 (configuration not stated) | 112%
O=C(O)c1ccc(-n2cc(CNc3cc(F)c(F)c(F)c3)c(-c3ccc(F)cc3)n2)cc1 | 103%
O=C(Nc1cc(C(F)(F)F)cc(C(F)(F)F)c1)Nc1ccc2oc(=O)ccc2c1 | -24.3% (active)
Nc1nc(-c2cccc([N+](=O)[O-])c2)c(N=Nc2ccc([N+](=O)[O-])cc2Cl)s1 | 6.8% (active)
C(=C(\C1=NCCN1)n1cnc2ccccc21)/c1cccc2ccccc12 | 71.6%
Nc1cc(-c2c[nH]c3ccc(Br)cc23)nc2cc(-c3c[nH]c4ccc(Br)cc34)nn12 | 9.1% (active)
Cc1cn(-c2cc(NC(=O)c3cncc(C#Cc4cnc5ccc(O[C@@H]6CCOC6)nn45)c3)cc(C(F)(F)F)c2)cn1 | -32.6% (active)
COc1cccc(O)c1/C=C(/C)c1ccc2c(OC)cccc2[o+]1 | 120%
O=C1Nc2cc(OC(F)(F)F)ccc2Oc2ccc(-c3ccnc(N4CC[C@H](O)C4)c3)cc21 | -23.6% (active)
Cn1cc(CNc2nc3ccc(OC/C(=C/F)CN)cc3o2)ccc1=O | 101%
CCOC(=O)c1c(NCC(=O)Nc2cccc([N+](=O)[O-])c2)sc2c1CCCC2 | 1.42% (active)
COc1cc(-c2ccc3ncnc(NCc4ccccc4)c3c2)cnc1OC | 66%
CC(=C(c1ccc(OCCCN(C)C)cc1)c1ccc(OCCCN(C)C)cc1)c1ccc(Cl)cc1 | 75.5%
COC(=O)C(C)NS(=O)(=O)/N=C1\NC(=O)NC1=C(Cl)Cl (configuration not stated) | 98.7%
O=c1[nH]c(CCl)nc2c1cnn2-c1ccccc1 | 109%
O=C(CN1CCOCC1)NNc1ncnc2ccccc12 | 53%
CCNC(=O)Oc1ccc(/C(=C(/C)c2ccc(Cl)cc2)c2ccc(OCCN(C)C)cc2)cc1 | 52.7%
Cc1ccc(C(=O)Nc2cccc(C(F)(F)F)c2)cc1Nc1nc(-c2cnccn2)nc2c1cnn2C | 22%
Nc1ncc(-c2ccc3ncnc(Nc4cccc(Cl)c4F)c3c2)cn1 | 90.5%
O=S(=O)(NCCCNc1nccc(-c2[nH]c(-c3ccccc3)nc2-c2ccc(F)c(O)c2)n1)c1ccc(C(F)(F)F)cc1 | -3% (active)

SMILES | growth
NC(=O)c1c(NC(=O)c2cccc(OC(F)(F)F)c2)sc2c1CCC(=O)C2 | 60%
N#Cc1cccc(-c2cc(-c3ccc4c(c3)OCCO4)[nH]n2)c1 | 6.12% (active)
O=c1c2cc(-c3ccc(F)cc3F)ccc2n(Nc2ccccc2)c(=O)n1-c1cccc(C(F)(F)F)c1 | -45.5% (active)
COC(=O)/C=C/c1c(C2(C)NC(=O)c3ccccc3N2)c(=O)oc2ccc(Cl)cc12 (configuration not stated) | 109%
CCOP(=O)(OCC)OC[C@]12CCC(C)(C)CC1C1=CC[C@@H]3[C@@]4(C)CCCNC(C)(C)[C@@H]4CC[C@@]3(C)[C@]1(C)CC2 (some centres not stated) | 34.7%
CCOP(=O)(OCC)OC[C@]12CCC(C)(C)C[C@H]1C1=CC[C@@H]3[C@@]4(C)C/C(=C\c5cccnc5)[C@H](OP(=O)(OCC)OCC)C(C)(C)[C@@H]4CC[C@@]3(C)[C@]1(C)CC2 | -22.2% (active)
CCOC(=O)Nc1ccc2c(ccn2C(=O)c2cccc(F)c2)c1 | 12.3%
CCN1C(=O)N(CC)C2SC(N/N=C/C=C/c3ccccc3OC)=NC21 (configuration not stated) | -9.85% (active)
CC1=C(C)C(=O)C(Nc2cccc(C(=O)OC(C)(C)C)c2)=CC1=O | 71%
Clc1ccc2[nH]cc(-c3cncn3CCc3ccc4c(c3)OCO4)c2c1 | 52.1%
O=C(NCCCNc1cc(-c2cn(-c3ccccc3)nc2-c2cccc(O)c2)ccn1)Nc1cc(C(F)(F)F)cc(C(F)(F)F)c1 | 71.9%
CCOc1cccc(/C(N)=N/C(N)=N/c2nc3ccccc3s2)c1 | 72.2%
COc1ccc2c(c1)c(-c1nn3cc(-c4ccncc4)nc3s1)cn2C | -25.5% (active)
CN(C)c1ncc(/C=C2\SC(=S)N(Cc3ccccc3Cl)C2=O)s1 | 94%
COc1ccc(CCN2C(=O)CSC2=S)cc1OC | 62.4%
N#Cc1cn(Cc2ccc(Cl)cc2Cl)c(C(=O)c2ccc(Br)cc2)c1N | 96.6%
CS(=O)(=O)c1ccc(-n2cc(/C=N/O)c(-c3ccccc3)n2)cc1 | -45.8% (active)
O=C(COc1cccc2cccnc12)Nc1ccc(C(=O)/C=C/c2ccc(Cl)cc2)cc1 | 64.4%
Cc1nc(-c2cc3ccccc3oc2=O)ccc1C(=O)/C=C/c1ccc(Cl)c(Cl)c1 | 97.9%
N#Cc1c(-c2ccc(Br)cc2)cc(-c2c[nH]c3ccccc23)nc1N | 28.8%
CC(C)Sc1nc(NC2CC2)c(C#N)c(-c2ccccc2)n1 | 112%
